# Results taken from PubChem BioAssay (Tox21).
# Records with an inconclusive call do not appear. Calls of active or inactive are those of the source. Calls follow the shape of the dose curve; as a rule, active = well fitted cell-killing curve with a large enough effect in the repeat runs; inconclusive = weak or mixed curves, or effect the other way; inactive = flat fitted curve, though single readings scatter.
# Assay: qHTS RealTime-Glo MT Cell Viability Assay in HEK293 cells - 40 hour (AID 1224874); also: nearly all actives have a fitted effect of over 50% in size
# Details: RealTime-Glo luminescence, stronger effect = lower value
# Excerpt: U.S. Tox21 Program National Center for Advancing Translational Sciences [NCATS] NIH Chemical Genomics Center [NCGC] U.S. Environmental Protection Agency [EPA] National Institutes of Environmental Health Sciences [NIEHS] National Toxicology Program [NTP] U.S. Food and Drug Administration [FDA] Tox21 Assay Overview: Measure of cell viability is critical in the cell-base assay. Analysis of cell viability is necessary for the characterization of cell responses to cytotoxic drugs and environmental stress. A RealTime-Glo MT Cell Viability Assay to monitor cell viability in real time of continues cell culture during 40 hours of compound treatment was used to screen Tox21 10K library compounds in Hek293 cells. The RealTime-Glo MT Cell Viability Assay is a nonlytic, homogeneous, bioluminescent method to measure cell viability in real time using a simple, plate-based method. The assay involves adding NanoLuc luciferase and a cell-permeant prosubstrate to cells in culture. Viable cells reduce the proprietary prosubstrate to generate a substrate for NanoLuc luciferase. This substrate diffuses from cells into the surrounding culture medium, where it is rapidly used by the NanoLuc Enzyme to produce a luminescent signal. The signal correlates with the number of viable cells, making the assay well suited for cytotoxicity studies.
# Tox21 Assay Protocol Summary: The mixture of Hek293 cell suspension and reagents were dispensed at 600cells/6 ul/well in 1536-well tissue culture treated black solid bottom plates using a Multidrop dispenser. After the assay plates were incubated at a 37 C/5% CO2 incubator for 5 hours, 23 nL of compounds dissolved in DMSO, positive and negative controls was transferred to the assay plate by a pintool work station. The plates were incubated at 37 C for 40 hours. The luminescence intensity were measured at 0h, 8h, 16h, 24h, 32h and 40h time points using ViewLux plate reader during compound treatment.
# % is scaled to controls: 0 for no effect and ±100 for the full control effect.
row,Structure (SMILES),max response
1,O=C[C@@H](O)[C@H](O)[C@H](O)CO,-1.95% (inactive)
2,COC(=O)c1ccc(NC(C)=O)cc1OC,3.94% (inactive)
3,Cc1cc(O)c(Cl)cc1C,-1.07% (inactive)
4,CC(C)(C)NCC(O)COc1cccc2c1CCC(=O)N2 (stereo not given),5.27% (inactive)
5,O=C1CCCc2c(O)cccc21,3.41% (inactive)
6,CN(C)CCc1c[nH]c2ccc(C[C@H]3COC(=O)N3)cc12,2.27% (inactive)
7,C/C(=N\O)c1ccc(OCC(=O)N2CCCCC2)cc1,-11.7% (inactive)
8,CC(=O)OC1CCC(C(C)(C)C)CC1 (stereo not given),0.815% (inactive)
9,CCCCCCCCS(=O)(=O)O,-0.584% (inactive)
10,Cc1cc(C)c(N)c(Cl)c1,2.65% (inactive)
11,CCCCNCC,-1.39% (inactive)
12,CCCCCCCCCCCCCCBr,-1.85% (inactive)
13,CC(=O)OCC(=O)[C@@]1(O)CC[C@H]2[C@@H]3CCC4=CC(=O)C=C[C@]4(C)[C@H]3[C@@H](O)C[C@@]21C,-2.13% (inactive)
14,CC/C=C\CCOC(=O)c1ccccc1,-28.3% (inactive)
15,C/C=C/C(=O)CCCC,0.74% (inactive)
16,CCCCCCCCCCCCCCCC/C=C/C1CC(=O)OC1=O (stereo not given),-0.0124% (inactive)
17,O=C1CC2(CCCC2)CC(=O)N1CCNCC1COc2ccccc2O1 (stereo not given),-2.45% (inactive)
18,CC(C)(O)c1ccc(C(C)(C)O)cc1,0.887% (inactive)
19,O=C(O)P(=O)(O)O,10.7% (inactive)
20,O=S(=O)(O)c1cc(I)c(O)c2ncccc12,5.82% (inactive)

row,Structure (SMILES),max response
1,Cc1ccc(O)c([N+](=O)[O-])c1,-15.2% (inactive)
2,O=CN1CCCCC1,1.3% (inactive)
3,CCCCOCCCC,8.08% (inactive)
4,Cc1ccc(S(=O)(=O)NC(=O)NN2CC3CCCC3C2)cc1 (stereo not given),5.04% (inactive)
5,CC1=C(O)C(=O)CO1,0.017% (inactive)
6,N#Cc1ccccc1C#N,4.47% (inactive)
7,COc1cc(C(=O)NC2CCCNC2)cc(OC)c1OC (stereo not given),1.36% (inactive)
8,NNC(=O)CCCCC(=O)NN,3.47% (inactive)
9,Cc1nc2ccc(Cl)cc2[nH]1,7.55% (inactive)
10,CC(=O)/C=C/C=C1/C2CCC(C2)C1(C)C (stereo not given),-0.661% (inactive)
11,CC(C)(C)OC=O,8.37% (inactive)
12,CNC(=O)c1c(I)c(NC(C)=O)c(I)c(C(=O)O)c1I,3.75% (inactive)
13,CCOC(=O)[C@H](CCc1ccccc1)N[C@H]1CS[C@H](c2cccs2)CN(CC(=O)O)C1=O,0.833% (inactive)
14,Clc1ccc2c(c1)Nc1ccccc1S2,-17.2% (inactive)
15,O=P(O)(O)C(O)(Cc1cccnc1)P(=O)(O)O,-1.75% (inactive)
16,CCO[Si](CC(C)C)(OCC)OCC,-8.56% (inactive)
17,CC(C)(C)C(=O)NCCCC(=O)O,5.71% (inactive)
18,CCCCC(CC)CCC(CC(C)C)OS(=O)(=O)O (stereo not given),-2.38% (inactive)
19,CCOC(=O)CC(C(C)=O)C(C)=O,0.909% (inactive)
20,CC(C)(C)OC(=O)c1ccccc1C(=O)O,0.795% (inactive)
